Test results from PubChem BioAssay (NCATS).
Records with an inconclusive call do not appear. Activity calls are given as the source filed them. Unless noted, calls follow the shape of the dose curve; as a rule, active = well fitted curve in the direction sought with a large enough effect; inconclusive = small, poorly fitted or top-dose-only effect, or another doubt; inactive = no such curve, though single readings can be large; an effect the other way counts as inactive or inconclusive.

Assays:
[1] = Cell Viability - BJ (AID 421; calls by dose curve;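 also: potency is read from the fitted curve at half-maximal effect; cells exposed to compound for 40 hours at 37 °C before readout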); settings: BJ fibroblast viability, qHTS
In short: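 Quantitative HTS: ATP depletion in BJ cells after 40 hr compound exposure in complete culture medium, detected with CellTiter-Glo; AC50 from standard Hill fits.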

[2] = Cell Viability - Hek293 (AID 427;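 active = compounds whose dose-response curve shows a full or clear partial loss of cell viability, called from curve shape rather than a numeric limit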;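 also: potency is read from the fitted curve at half-maximal effect; cells exposed to compound for 40 hours at 37 °C before reading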); settings: qHTS
In short: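 AC50 values derive from Hill-modelled concentration-response of ATP-based luminescence, normalized between DMSO-only and 100 uM tamoxifen controls. Cells were exposed in complete culture medium for 40 hr at 37 °C before detection.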

[3] = Cell Viability - HepG2 (AID 433; calls by dose curve;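 also: potency is read from the fitted curve at half-maximal effect; potency for ATP loss meaning cytotoxicity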); settings: qHTS
In short: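 Cytotoxicity read as ATP loss (CellTiter-Glo luminescence) after 40 hr compound exposure of HepG2, 1500 cells/well, 37 °C. AC50 by Hill equation; 0% set by DMSO, 100% inhibition by 100 uM tamoxifen.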

[4] = Cell Viability - MRC5 (AID 434; calls by dose curve;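 also: potency is read from the fitted curve at half-maximal effect; potency reflects cytotoxicity seen as loss of intracellular ATP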); settings: MRC5 lung fibroblast viability, qHTS
In short: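 MRC5 normal human lung fibroblasts, 1500 cells/well, exposed to compound for 40 hr at 37 C. Cellular ATP was read by CellTiter-Glo luminescence; data normalized to DMSO and 100 uM tamoxifen, with AC50 from Hill fits.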

[5] = biological target: Mitogen-activated protein kinase 10 (Mus musculus) (UniProt Q61831); test: JNK3 AlphaScreen Assay (AID 530; active = well fitted curve in either direction with a large enough effect, not every such curve was filed as active;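 also: kinase came from lysate of stimulated human HepG2 cells; signal reports phosphorylation of biotinylated GST-cJun 1-79 at Ser73 with 10 µM ATP; series mostly up to about 57 µM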)
In short: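 qHTS format: compounds tested as titrations against IL-1beta/TNF-alpha-activated HepG2 lysate JNK3 with biotin-GST-cJun substrate and 10 uM ATP at room temperature. Loss of anti-phospho-cJun AlphaScreen signal indicates inhibition.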

[6] = Cell Viability - HUV-EC-C (AID 542); also: nearly all actives have a fitted effect of over 35% in size
In short: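 Decrease in cellular ATP, quantified by luciferase luminescence, reflects toxicity in normal human vascular endothelial HUV-EC-C cells given compound for 40 hr in complete culture medium. Values are AC50s from concentration-response curves.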

[7] = Cell Viability - SH-SY5Y (AID 544); also: nearly all actives have a fitted effect of over 55% in size
In short: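 Cytotoxicity is scored as a concentration-dependent fall in intracellular ATP in human SH-SY5Y cells treated 40 hr in complete culture medium. Potency is expressed as AC50 from a Hill equation fit.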

[8] = Cell Viability - Mesenchymal (AID 546);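 also: cells exposed to compound for 40 hours before reading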
In short: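 Human kidney mesenchymal cells from normal renal glomeruli, 1000 cells/well, rested 5 hr at 37 °C, then treated 40 hr at 37 °C in complete medium. Cellular ATP read by CellTiter-Glo luminescence; AC50 from Hill-equation fits.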

[9] = Cellular Toxicity (caspase-3) HepG2 (AID 654);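 also: cells exposed to compound for 16 hours before reading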
In short: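 qHTS, HepG2, 1500 cells/well, complete medium; cpd 16 h 37 °C; Caspase-Glo 3/7, 20 min RT; lum. Norm: DMSO vs 100 uM tamoxifen; AC50 Hill fit.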

[10] = Cellular Toxicity (caspase-3) Jurkat (AID 655);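 also: cells exposed to compound for 16 h at 37 °C before reading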
In short: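 Luminescent Caspase-Glo 3/7 read-out (20 min, room temperature) after 16 h compound treatment at 37 C of 5000 Jurkat cells per well. AC50 derived by Hill-equation fitting, scaled between DMSO basal and 100 uM tamoxifen stimulation.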

[11] = Cellular Toxicity (caspase-3) HUV-EC-C (AID 656)
In short: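 Luminescent Caspase-Glo 3/7 readout after 16 h, 37 °C compound exposure of HUV-EC-C endothelial cells, 1000 per well, complete medium. AC50 derived by Hill fitting, with DMSO as baseline and 100 uM tamoxifen as full activation.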

[12] = Cellular Toxicity (caspase-3) SHSY5Y (AID 657)
In short: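 Luminescent Caspase-Glo 3/7 read-out, 1 hr room temperature, follows 16 hours of compound treatment of SH-SY5Y cells at 37 °C. Normalization: DMSO basal, 10 uM staurosporine as 100%; AC50 values from Hill-equation concentration-response fits.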

[13] = Cellular Toxicity (caspase-3) BJ (AID 658)
In short: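 BJ human foreskin fibroblasts, 1000 cells/well, treated 16 hours at 37 °C in complete medium; caspase 3/7 activity by Caspase-Glo luminescence after 1 hr at room temperature. Normalized to DMSO and 10 uM staurosporine; AC50 from Hill fits.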

[14] = Cellular Toxicity (caspase-3) MRC-5 (AID 659)
In short: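 MRC-5 human normal lung fibroblasts, 1500 cells/well, treated 16 h at 37 °C in complete medium. Caspase 3/7 measured by Caspase-Glo luminescence after 1 h at room temperature. Normalized to DMSO and 10 uM staurosporine; AC50 from Hill fit.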

[15] = Cellular Toxicity (caspase-3) Mesangial (AID 660);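 also: combined caspase 3 and 7 activity read by Caspase-Glo luminescence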
In short: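 Concentration-response qHTS: compound-induced rise in caspase 3/7 luminescence in human mesangial cells after 16 h, normalized to DMSO and 100 uM tamoxifen controls.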

[16] = Cellular Toxicity (caspase-3) SK-N-SH (AID 661)
In short: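 Caspase 3/7 activation is measured as a luminescence increase from aminoluciferin released by substrate cleavage in SK-N-SH cells after 16 hr compound treatment; values are AC50 from concentration-response curves.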

[17] = Cellular Toxicity (caspase-3) H-4-II-E (AID 663)
In short: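 Rat hepatoma H-4-II-E cells (1500/well) plated 5 hr, then exposed to compound titrations for 16 hr at 37 °C. Caspase-Glo 3/7 luminescence read after 20 min at RT; data normalized to DMSO and 100 uM tamoxifen, AC50 from Hill fits.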

[18] = Cellular Toxicity (caspase-3) Hek293 (AID 664);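 also: cells exposed to compound for 16 h at 37 °C before readout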
In short: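 Activation of caspase-3/7 is measured as increased luminescence from cleaved peptide-aminoluciferin substrate in HEK293 cells treated 16 hours at 37 °C. AC50 values come from Hill-equation fits of concentration-response data.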

[19] = Cellular Toxicity (caspase-3) N2a (AID 665);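 also: compound exposure lasted 16 h at 37 °C before readout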
In short: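 Plated mouse neuroblastoma N2a cells received titrated compounds for 16 h in complete medium. Caspase activity was then detected with a peptide-aminoluciferin luminescent reagent.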

[20] = biological target: Cytochrome P450 3A4 (Homo sapiens) (UniProt P08684); test: qHTS Assay for Inhibitors and Substrates of Cytochrome P450 3A4 (AID 884); also: series mostly up to about 57 µM; nearly all actives have a fitted effect of over 50% in size
Chain of Cytochrome P450 3A4 (Homo sapiens) (P08684 whole entry, looked up): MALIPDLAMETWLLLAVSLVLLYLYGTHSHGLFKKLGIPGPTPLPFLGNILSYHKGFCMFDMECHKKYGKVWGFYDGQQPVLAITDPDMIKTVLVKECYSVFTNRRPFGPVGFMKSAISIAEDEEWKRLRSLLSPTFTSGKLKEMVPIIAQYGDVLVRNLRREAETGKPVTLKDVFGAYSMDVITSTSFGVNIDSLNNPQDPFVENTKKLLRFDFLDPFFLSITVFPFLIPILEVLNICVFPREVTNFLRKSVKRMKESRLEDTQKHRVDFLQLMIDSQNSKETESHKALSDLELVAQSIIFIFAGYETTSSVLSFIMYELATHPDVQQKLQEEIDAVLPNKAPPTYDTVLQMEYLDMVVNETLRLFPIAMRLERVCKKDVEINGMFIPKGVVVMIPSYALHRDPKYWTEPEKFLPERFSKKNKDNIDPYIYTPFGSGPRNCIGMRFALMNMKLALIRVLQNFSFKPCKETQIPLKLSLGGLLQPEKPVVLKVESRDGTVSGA
In short: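 20 nM human CYP3A4 with 25 uM Luciferin-PPXE (at KM) in 200 mM KPO4, preincubated 10 min with compound; NADPH regeneration started a 60 min RT reaction. Luciferin detected by luminescence, normalized to 57 uM ketoconazole as full inhibition.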

[21] = Confirmation and Secondary Assay for Modulators of Hemoglobin Beta Chain Splicing at IVS2 654 locus (AID 910);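 also: HeLa cells stably carrying EGFP split by mutant beta-globin IVS2-654 intron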
In short: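 HeLa cells stably expressing EGFP interrupted by β-globin IVS2-654 intron, seeded overnight in Opti-MEM/2% FCS, then treated 2 days at 37 °C. Restored splicing read as total peak GFP intensity per well by laser scanning cytometry (488 nm excitation, 500–520 nm emission); 500 nM antisense PNA as control.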

[22] = Cell Viability - LYMP2-001 (AID 921); also: series mostly up to about 92 µM; nearly all actives have a fitted effect of over 70% in size
In short: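 Cellular ATP loss read by luciferase luminescence after 24 h compound exposure at 37 C in complete medium. LYMP2-001 lymphoblastoid cells, 2500/well; qHTS concentration-response data fitted with Hill equation for AC50.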

[23] = Confirmation and Secondary Assay for Modulators of Hemoglobin Beta Chain Splicing at IVS2 705 locus (AID 930);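 also: HeLa cells stably expressing the EGFP-705 splicing reporter; GFP fluorescence per well restored by corrected splicing of the IVS2-705 intron in EGFP; series mostly up to about 46 µM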
In short: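 Fluorescence gain (488 nm laser, 500-520 nm PMT) reflects restored correct splicing of a mutant IVS2-705 intron inside EGFP in stably transfected HeLa cells after 2-day compound treatment.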

[24] = MultiTox-Fluor Cytotoxicity Assay - LYMP1-001 - Dead Cells (AID 946)
In short: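 In this qHTS, 15 uM tetraoctylammonium bromide defined 100% and DMSO defined basal activity. Lymphoblastoid cells (LYMP1-001, 2500 per well) received compound for 16 hr at 37 C before a fluorogenic dead-cell substrate readout at 485/520 nm.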

[25] = Cell Viability - LYMP1-002 - Assay at 16 hr (AID 948)
In short: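 ATP luminescence (CellTiter-Glo) was measured after 16 hr compound exposure at 37 C of 2500 lymphoblastoid LYMP1-002 cells per well. Concentration-response curves were fitted with the Hill equation to give AC50.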

[26] = MultiTox-Fluor Cytotoxicity Assay - LYMP1-002 - Live Cells (AID 955)
In short: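 Cytotoxicity in the human lymphoblastoid line LYMP1-002 is measured as loss of live-cell protease activity after 16 h treatment in complete culture medium. AC50 is derived from Hill-equation fits of qHTS concentration-response data.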

[27] = MultiTox-Fluor Cytotoxicity Assay - LYMP1-003 - Dead Cells (AID 961); also: nearly all actives have a fitted effect of over 70% in size
In short: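 Acute toxicity is scored as increased dead-cell protease activity in human lymphoblastoid LYMP1-003 cells after 16 h compound exposure in complete culture medium. Activity is normalized to DMSO basal and 15 uM tetraoctylammonium bromide as full response.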

[28] = MultiTox-Fluor Cytotoxicity Assay - LYMP1-003 - Live Cells (AID 962);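 also: cytotoxic hits lower the live-cell protease signal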
In short: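 Cells plated at 2500 per well and incubated 5 hr; compounds added and incubated 16 hr at 37 C; MultiTox-Fluor reagent added for 60 min at room temperature; fluorescence of liberated AFC measured at 405/510 nm.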

[29] = Cell Viability - LYMP1-003 - Assay at 24 hr (AID 963)
In short: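 Acute toxicity in LYMP1-003 lymphoblastoid cells: 24 hr compound treatment at 37 C, ATP measured with CellTiter-Glo after 30 min at room temperature. AC50 derived by fitting the Hill equation to qHTS titrations.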

[30] = Cell Viability - LYMP1-003 - Assay at 40 hr (AID 964); also: series mostly up to about 92 µM; nearly all actives have a fitted effect of over 60% in size
In short: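 This qHTS cytotoxicity screen treats human lymphoblastoid cells (LYMP1-003) with compounds for 40 hr and quantifies cellular ATP via luciferase luminescence.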

[31] = Cell Viability - LYMP2-003 (AID 965);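 also: cells exposed to compounds for 24 h before reading; nearly all actives have a fitted effect of over 50% in size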
In short: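 CellTiter-Glo luminescence quantified ATP loss after 24 h compound treatment of LYMP2-003 lymphoblastoid cells at 37 C. Titration series were fitted with the standard Hill equation to give AC50.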

[32] = Cell Viability - LYMP2-004 (AID 966); also: nearly all actives have a fitted effect of over 65% in size
In short: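 Acute toxicity is scored as a concentration-dependent drop in intracellular ATP, quantified by luciferase luminescence, in human lymphoblastoid cells exposed to compound for 24 hr. AC50 derives from Hill-equation modelling.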

[33] = Cell Viability - LYMP2-005 (AID 967); also: series mostly up to about 92 µM
In short: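 LYMP2-005 human lymphoblastoid cells (2500/well) were treated with compounds for 24 h at 37 C. Intracellular ATP was then measured by CellTiter-Glo luminescence after 30 min at room temperature. AC50 values came from Hill-equation fits of qHTS concentration-response data.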

[34] = Cell Viability - LYMP2-009 (AID 968); also: series mostly up to about 92 µM; nearly all actives have a fitted effect of over 55% in size
[35] = Cell Viability - LYMP2-011 (AID 969); also: nearly all actives have a fitted effect of over 60% in size
In short: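 Acute toxicity is scored as a concentration-dependent drop in intracellular ATP of a human lymphoblastoid line after 24 hr treatment. Values are AC50s modeled with the Hill equation.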

[36] = Cell Viability - LYMP2-013 (AID 970); also: series mostly up to about 92 µM; nearly all actives have a fitted effect of over 55% in size
In short: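 Acute toxicity was measured in human lymphoblastoid cells (2500/well) exposed to compound titrations for 24 hr, with ATP luminescence (CellTiter-Glo) as read-out and AC50 fitted by Hill equation.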

[37] = Cell Viability - LYMP2-015 (AID 971); also: nearly all actives have a fitted effect of over 55% in size
In short: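 Acute toxicity was scored as a concentration-dependent drop in intracellular ATP in lymphoblastoid cells after 24 hr compound exposure in complete medium. Detection used CellTiter-Glo luciferase luminescence.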

[38] = Cell Viability - LYMP2-017 (AID 972)
In short: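 Steps: plate 2500 lymphoblastoid cells per well; incubate 5 hr at 37 C; add compound across a concentration series and incubate 24 hr at 37 C; add CellTiter-Glo and read luminescence after 30 min at room temperature; fit Hill curves for AC50.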

[39] = Cell Viability - LYMP2-019 (AID 973); also: nearly all actives have a fitted effect of over 55% in size
In short: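 Cells plated at 2500/well and allowed 5 hr at 37 C before compound addition. After 24 hr incubation, CellTiter-Glo reagent was added, plates sat 30 min at room temperature, and luminescence was recorded.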

[40] = Cell Viability - LYMP2-021 (AID 974)
In short: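 Concentration-response cytotoxicity in a human lymphoblastoid line: 24 hr treatment at 37 C in complete culture medium, tetraoctylammonium bromide as positive control, luminescent ATP quantitation as viability measure.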

[41] = Cell Viability - LYMP2-023 (AID 975)
In short: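 Concentration-dependent drop in intracellular ATP measures acute cytotoxicity in a human lymphoblastoid line treated for 24 hours in complete culture medium. AC50 values are taken from Hill-equation fits of qHTS data.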

[42] = Cell Viability - LYMP2-002 (AID 977); also: series mostly up to about 92 µM
In short: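 Human lymphoblastoid LYMP2-002 cells, 2500 per well, exposed to compounds for 24 h at 37 C in complete medium; viability read as intracellular ATP by CellTiter-Glo luminescence, AC50 from Hill fits.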

Measured: Potency

O=C(Nc1ccccc1)Nc1ccccc1
inactive: [1] > 92 µM | [2] > 92 µM | [3] > 92 µM | [4] > 92 µM | [5] | [6] | [7] | [8] | [9] | [10] | [11] | [12] | [13] | [14] | [15] | [16] | [17] | [18] | [19] | [20] | [21] | [22] | [23] | [24] | [25] | [26] | [27] | [28] | [29] | [30] | [31] | [32] | [33] | [34] | [35] | [36] | [37] | [38] | [39] | [40] | [41] | [42]
